# From PubChem BioAssay (Tox21)
# Several values for one entry are separate records, joined by “and”; a condition that tells them apart may be missing. Equal entries are not always repeated. Unmarked numbers belong to inactive results. Results filed as inconclusive are left out. Where a call stands in place of a potency, no number is given. Activity calls are given as the source filed them. The call rests on the fitted dose curve; in most records, active means well fitted curve in the direction sought with a large enough effect in the repeat runs; inconclusive means weak or mixed curves; inactive means no such curve, though single readings can be large; an effect the other way counts as inactive or inconclusive.
# Columns and labels:
# [1] = qHTS RealTime-Glo MT Cell Viability Assay in HEK293 cells - 16 hour (AID 1224872); further: nearly all actives have a fitted effect of over 50% in size; further: potency means the concentration at half of the fitted maximal effect; on activity change, negative = cytotoxicity: top concentration of the series differs between compounds
# Method in brief: (§1)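 HEK293 cells seeded with NanoLuc/prosubstrate reagent, rested 5 h at 37 C, then dosed and kept at 37 C up to 40 h. Nonlytic real-time luminescence from viable cells read at 0, 8, 16, 24, 32 and 40 h.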
# [2] = qHTS RealTime-Glo MT Cell Viability Assay in HepG2 cells - 8 hour (AID 1224873); further: nearly all actives have a fitted effect of over 55% in size; further: potency means the concentration at half of the fitted maximal effect
# Method in brief: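 HepG2 cells (600/well) mixed with RealTime-Glo MT reagent, settled 5 h at 37 C/5% CO2 before compound addition. Nonlytic NanoLuc luminescence from viable-cell prosubstrate reduction read repeatedly during 40 h treatment at 37 C.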
# [3] = qHTS RealTime-Glo MT Cell Viability Assay in HEK293 cells - 40 hour (AID 1224874); conditions: RealTime-Glo luminescence; max response: hits give low values; further: nearly all actives have a fitted effect of over 50% in size; further: potency means the concentration at half of the fitted maximal effect
# Method in brief: (§2)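 Real-time viability in HEK293: signal arises when living cells convert a prosubstrate for NanoLuc in the medium, so luminescence tracks viable cell number. Compound (23 nL, DMSO) added 5 h post-seeding; kinetic reads at 0–40 h, 37 C.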
# [4] = A CellTox Green Cytotoxicity Assay to monitor cytotoxicity in HEK293 cells - 24 hour (AID 1224875); further: nearly all actives have a fitted effect of over 45% in size; further: potency means the concentration at half of the fitted maximal effect; on activity change: series mostly up to about 77 µM
# Method in brief: (§3)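 Cells (HEK293, 600/well) and dye reagent are dispensed together. After 5 h at 37 C, 23 nL compound is pinned in. Plates stay at 37 C for 40 h with fluorescence read at 0h, 8h, 16h, 24h, 32h and 40h.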
# [5] = A CellTox Green Cytotoxicity Assay to monitor cytotoxicity in HepG2 cells - 16 hour (AID 1224876); further: nearly all actives have a fitted effect of over 45% in size; further: potency means the concentration at half of the fitted maximal effect
# Method in brief: (§4)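 Cells and non-lytic dye reagent are dispensed together (600 HepG2 cells/well) and incubated 5 h before DMSO compound transfer. Kinetic fluorescence is then recorded in the same wells during 40 h at 37 C.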
# [6] = qHTS RealTime-Glo MT Cell Viability Assay in HepG2 cells - 32 hour (AID 1224877); further: nearly all actives have a fitted effect of over 55% in size; further: potency means the concentration at half of the fitted maximal effect
# Method in brief: (§5)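 HepG2 cells (600/well) were dispensed with RealTime-Glo reagents, incubated 5 h at 37 °C, then treated with compounds in DMSO for up to 40 h. Nonlytic NanoLuc luminescence reflecting viable cells was read at each stated time point.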
# [7] = A CellTox Green Cytotoxicity Assay to monitor cytotoxicity in HepG2 cells - 24 hour (AID 1224878); further: nearly all actives have a fitted effect of over 45% in size; further: potency means the concentration at half of the fitted maximal effect
# Method in brief: as §4
# [8] = A CellTox Green Cytotoxicity Assay to monitor cytotoxicity in HepG2 cells - 40 hour (AID 1224879); further: nearly all actives have a fitted effect of over 40% in size; further: potency means the concentration at half of the fitted maximal effect
# Method in brief: as §4
# [9] = qHTS RealTime-Glo MT Cell Viability Assay in HEK293 cells - 0 hour (AID 1224880); further: top concentration of the series differs between compounds; nearly all actives have a fitted effect of over 45% in size
# Method in brief: as §2
# [10] = A CellTox Green Cytotoxicity Assay to monitor cytotoxicity in HEK293 cells - 32 hour (AID 1224881); further: nearly all actives have a fitted effect of over 40% in size; further: potency means the concentration at half of the fitted maximal effect
# Method in brief: as §3
# [11] = A CellTox Green Cytotoxicity Assay to monitor cytotoxicity in HepG2 cells - 0 hour (AID 1224882); further: nearly all actives have a fitted effect of over 35% in size
# Method in brief: as §4
# [12] = A CellTox Green Cytotoxicity Assay to monitor cytotoxicity in HepG2 cells - 32 hour (AID 1224883); further: nearly all actives have a fitted effect of over 50% in size; further: potency means the concentration at half of the fitted maximal effect
# Method in brief: as §4
# [13] = A CellTox Green Cytotoxicity Assay to monitor cytotoxicity in HEK293 cells - 8 hour (AID 1224884); further: nearly all actives have a fitted effect of over 35% in size; further: potency means the concentration at half of the fitted maximal effect
# Method in brief: as §3
# [14] = qHTS RealTime-Glo MT Cell Viability Assay in HepG2 cells - 16 hour (AID 1224885); further: nearly all actives have a fitted effect of over 50% in size; further: potency means the concentration at half of the fitted maximal effect
# Method in brief: as §5
# [15] = qHTS RealTime-Glo MT Cell Viability Assay in HEK293 cells - 24 hour (AID 1224886); further: nearly all actives have a fitted effect of over 50% in size; further: potency means the concentration at half of the fitted maximal effect; on activity change, negative = cytotoxicity: top concentration of the series differs between compounds
# Method in brief: as §1
# [16] = qHTS RealTime-Glo MT Cell Viability Assay in HEK293 cells - 8 hour (AID 1224887); further: nearly all actives have a fitted effect of over 50% in size; further: potency means the concentration at half of the fitted maximal effect; on activity change, negative = cytotoxicity: top concentration of the series differs between compounds
# Method in brief: as §2
# [17] = A CellTox Green Cytotoxicity Assay to monitor cytotoxicity in HEK293 cells - 16 hour (AID 1224888); further: nearly all actives have a fitted effect of over 35% in size; further: potency means the concentration at half of the fitted maximal effect
# Method in brief: as §3
# [18] = qHTS RealTime-Glo MT Cell Viability Assay in HepG2 cells - 0 hour (AID 1224889); further: nearly all actives have a fitted effect of over 50% in size; further: potency means the concentration at half of the fitted maximal effect
# Method in brief: as §5
# [19] = A CellTox Green Cytotoxicity Assay to monitor cytotoxicity in HepG2 cells - 8 hour (AID 1224890); further: nearly all actives have a fitted effect of over 45% in size; further: potency means the concentration at half of the fitted maximal effect
# Method in brief: as §4
# [20] = qHTS assay to identify small molecule antagonists of the estrogen receptor alpha (ER-alpha) signaling pathway using the BG1 cell line in the presence of 0.1 nM 17-beta-estradiol - cell viability counter screen (AID 1259241); further: nearly all actives have a fitted effect of over 40% in size; further: potency means the concentration at half of the fitted maximal effect
# Method in brief: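 Viability in VM7Luc4E2 cells after 22 hr compound exposure under 0.1 nM 17beta-estradiol stimulation, by CellTiter-Fluor.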
compound,measurement,setting,value
C[CH2][Hg][N]1C(=O)C2C(C1=O)C1(Cl)C(Cl)=C(Cl)C2(Cl)C1(Cl)Cl (stereo unspecified),Potency,[1],2.61 µM (active)
same,Potency,[2],7.37 µM (active)
same,Potency,[3],2.08 µM (active)
same,Potency,[4],4.65 µM (active)
same,Potency,[5],6.57 µM (active)
same,Potency,[6],6.57 µM (active)
same,Potency,[7],7.37 µM (active)
same,Potency,[8],6.57 µM (active)
same,"activity change, negative = cytotoxicity",[9],-4.29% [at 15.8 µM]
same,Potency,[10],4.65 µM (active)
same,cytotoxicity,[11],1.33% [at 15.8 µM]
same,Potency,[12],8.27 µM (active)
same,Potency,[13],4.65 µM (active)
same,Potency,[14],6.57 µM (active)
same,Potency,[15],2.33 µM (active)
same,Potency,[16],3.69 µM (active)
same,Potency,[17],4.65 µM (active)
same,"activity change, negative = cytotoxicity",[18],-6.6% [at 15.8 µM]
same,Potency,[19],8.27 µM (active)
same,Potency,[20],13 µM (active)
N#CSCSC#N,Potency,[1],12.6 µM (active) and 15.3 µM (active)
same,Potency,[2],21.7 µM (active)
same,Potency,[3],11.2 µM (active) and 21.7 µM (active)
same,Potency,[4],54.4 µM (active)
same,Potency,[5],56.2 µM (active) and 24.3 µM (active)
same,Potency,[6],50.1 µM (active) and 19.3 µM (active)
same,Potency,[7],50.1 µM (active) and 19.3 µM (active)
same,Potency,[8],39.8 µM (active) and 17.2 µM (active)
same,Potency,[9],inactive
same,Potency,[10],43.2 µM (active)
same,Potency,[11],inactive
same,Potency,[12],39.8 µM (active) and 17.2 µM (active)
same,Potency,[13],inactive
same,Potency,[14],56.2 µM (active) and 19.3 µM (active)
same,Potency,[15],12.6 µM (active) and 19.3 µM (active)
same,Potency,[16],22.4 µM (active) and 21.7 µM (active)
same,Potency,[18],inactive
same,Potency,[19],34.3 µM (active)
same,Potency,[20],70.1 µM (active)
N#Cc1ccccc1N,Potency,[1],inactive
same,Potency,[2],inactive
same,max response,[3],0.901%
same,Potency,[4],inactive
same,Potency,[5],inactive
same,Potency,[6],inactive
same,Potency,[7],inactive
same,Potency,[8],inactive
same,Potency,[10],inactive
same,Potency,[11],inactive
same,Potency,[12],inactive
same,Potency,[13],inactive
same,Potency,[14],inactive
same,Potency,[15],inactive
same,Potency,[16],inactive
same,Potency,[17],inactive
same,Potency,[18],inactive
same,Potency,[20],inactive
BrCC(Br)c1ccccc1 (stereo unspecified),Potency,[1],inactive
same,Potency,[2],inactive
same,max response,[3],1.25%
same,Potency,[4],inactive
same,Potency,[5],inactive
same,Potency,[6],inactive
same,Potency,[7],inactive
same,Potency,[8],inactive
same,Potency,[10],inactive
same,Potency,[11],inactive
same,Potency,[12],inactive
same,Potency,[13],inactive
same,Potency,[14],inactive
same,Potency,[15],inactive
same,Potency,[16],inactive
same,Potency,[17],inactive
same,Potency,[18],inactive
same,Potency,[19],inactive
same,Potency,[20],inactive
CN(C)CCc1c[nH]c2cccc(O)c12,Potency,[1],inactive
same,Potency,[2],inactive
same,max response,[3],-1.01%
same,Potency,[4],inactive
same,Potency,[5],inactive
same,Potency,[6],inactive
same,Potency,[7],inactive
same,Potency,[9],inactive
same,Potency,[10],inactive
same,Potency,[11],inactive
same,Potency,[12],inactive
same,Potency,[13],inactive
same,Potency,[14],inactive
same,Potency,[15],inactive
same,Potency,[16],inactive
same,Potency,[18],inactive
same,Potency,[19],inactive
CC(C)(C)OO,Potency,[1],inactive
same,Potency,[2],inactive
same,max response,[3],12.3%
same,Potency,[4],inactive
same,Potency,[5],inactive
same,Potency,[6],inactive
same,Potency,[7],inactive
same,Potency,[8],inactive
same,Potency,[9],inactive
same,Potency,[10],inactive
same,Potency,[12],inactive
same,Potency,[13],inactive
same,Potency,[14],inactive
same,Potency,[15],inactive
same,Potency,[16],inactive
same,Potency,[17],inactive
same,Potency,[18],inactive
same,Potency,[19],inactive
same,Potency,[20],inactive
ClC1=C(Cl)[C@]2(Cl)[C@@H]3[C@@H]4C[C@@H]([C@H]5O[C@@H]45)[C@@H]3[C@@]1(Cl)C2(Cl)Cl,Potency,[1],21.9 µM (active)
same,Potency,[2],43.6 µM (active)
same,Potency,[3],44.9 µM (active)
same,Potency,[4],49 µM (active)
same,Potency,[5],54.9 µM (active)
same,Potency,[6],49 µM (active)
same,Potency,[7],49 µM (active)
same,Potency,[8],49 µM (active)
same,Potency,[10],43.6 µM (active)
same,Potency,[12],54.9 µM (active)
same,Potency,[13],27.5 µM (active)
same,Potency,[14],43.6 µM (active)
same,Potency,[15],21.9 µM (active)
same,Potency,[16],38.9 µM (active)
same,Potency,[18],inactive
same,Potency,[19],49 µM (active)
same,Potency,[20],inactive
Fc1cccc(Cl)c1CCl,Potency,[1],inactive
same,Potency,[2],inactive
same,max response,[3],-1.59%
same,Potency,[4],inactive
same,Potency,[5],inactive
same,Potency,[6],inactive
same,Potency,[7],inactive
same,Potency,[8],inactive
same,Potency,[10],inactive
same,Potency,[11],inactive
same,Potency,[12],inactive
same,Potency,[13],inactive
same,Potency,[14],inactive
same,Potency,[15],inactive
same,Potency,[16],inactive
same,Potency,[17],inactive
same,Potency,[18],inactive
same,Potency,[19],inactive
c1ccc(OCC2CO2)cc1 (stereo unspecified),Potency,[1],inactive
same,Potency,[2],inactive
same,max response,[3],7.88%
same,Potency,[4],inactive
same,Potency,[5],inactive
same,Potency,[6],inactive
same,Potency,[7],inactive
same,Potency,[8],inactive
same,Potency,[9],inactive
same,Potency,[10],inactive
same,Potency,[11],inactive
same,Potency,[12],inactive
same,Potency,[14],inactive
same,Potency,[15],inactive
same,Potency,[16],inactive
same,Potency,[17],inactive
same,Potency,[18],inactive
same,Potency,[19],inactive
same,Potency,[20],inactive
COc1ccc([N+](=O)[O-])cc1O,Potency,[1],inactive
same,Potency,[2],inactive
same,max response,[3],1.5%
same,Potency,[4],inactive
same,Potency,[5],inactive
same,Potency,[6],inactive
same,Potency,[7],inactive
same,Potency,[8],inactive
same,Potency,[10],inactive
same,Potency,[11],inactive
same,Potency,[12],inactive
same,Potency,[13],inactive
same,Potency,[14],inactive
same,Potency,[15],inactive
same,Potency,[16],inactive
same,Potency,[17],inactive
same,Potency,[19],inactive
same,Potency,[20],inactive
COc1cc(N)c(Cl)cc1C(=O)NC1CN2CCC1CC2 (stereo unspecified),Potency,[1],inactive
same,Potency,[2],inactive
same,max response,[3],-15.3%
same,Potency,[4],inactive
same,Potency,[5],inactive
same,Potency,[6],inactive
same,Potency,[7],inactive
same,Potency,[9],inactive
same,Potency,[10],inactive
same,Potency,[11],inactive
same,Potency,[12],inactive
same,Potency,[13],inactive
same,Potency,[14],inactive
same,Potency,[15],inactive
same,Potency,[16],inactive
same,Potency,[17],inactive
same,Potency,[18],inactive
same,Potency,[19],inactive
same,Potency,[20],inactive
C[C@@H]1CC[C@@]2(OC1)O[C@H]1[C@@H](O)[C@H]3[C@@H]4CC[C@H]5C[C@@H](O[C@@H]6O[C@H](CO)[C@H](O[C@@H]7O[C@H](CO)[C@@H](O)[C@H](O[C@@H]8OC[C@@H](O)[C@H](O)[C@H]8O)[C@H]7O[C@@H]7O[C@H](CO)[C@@H](O)[C@H](O[C@@H]8O[C@H](CO)[C@@H](O)[C@H](O)[C@H]8O)[C@H]7O)[C@H](O)[C@H]6O)[C@H](O)C[C@]5(C)[C@H]4CC[C@]3(C)[C@H]1[C@@H]2C,Potency,[1],9.25 µM (active)
same,Potency,[2],16.4 µM (active)
same,Potency,[3],11.6 µM (active)
same,Potency,[4],1.31 µM (active)
same,Potency,[5],13.1 µM (active)
same,Potency,[6],23.2 µM (active)
same,Potency,[7],11.6 µM (active)
same,Potency,[8],11.6 µM (active)
same,Potency,[10],1.64 µM (active)
same,Potency,[12],11.6 µM (active)
same,Potency,[13],4.63 µM (active)
same,Potency,[14],18.4 µM (active)
same,Potency,[15],11.6 µM (active)
same,Potency,[16],6.55 µM (active)
same,Potency,[17],4.63 µM (active)
same,Potency,[18],23.2 µM (active)
same,Potency,[19],13.1 µM (active)
same,Potency,[20],29 µM (active)
